Measured values as given in article PMC9838217, “Structure of SALL4 zinc finger domain reveals link between AT-rich DNA binding and Okihiro syndrome”.
Numbering of substitutions follows the chain as printed.

Legend:
Assay in all cases: HT-SELEX; high values mean tight binding
Conditions in all cases: protein: recombinant; vector His6-GST; dsDNA, one strand shown
SALL4 ZFC4 WT (HT-SELEX) = molecular target: T1, SALL4 ZFC4 WT (HT-SELEX) (Mus musculus, UniProt Q8BX22 870-940)
T1 sequence: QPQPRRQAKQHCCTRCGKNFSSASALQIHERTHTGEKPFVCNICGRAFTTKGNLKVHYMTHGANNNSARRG
Method in brief: (§1)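 A 100 µl reaction of 10 mM Tris–HCl pH 7.5, 50 mM NaCl, poly(dI-dC) and DTT held purified recombinant mouse SALL4 zinc finger cluster 4 (residues 870–940, 1 µg) and library DNA (1.5 µg first cycle, 200 ng later) for 10 min at room temperature. Complexes captured on Ni2+ beads were washed, PCR-amplified and reselected for up to 6 cycles, in triplicate, then MiSeq-sequenced and scanned for 6-mers. Binding signal is the read fraction of each canonical k-mer expressed as fold change over the initial random library.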

[1] = molecular target: T2, SALL4 ZFC4 R900W (HT-SELEX) (Mus musculus, UniProt Q8BX22 870-940, R900W)
T2 sequence: T1 sequence with R31W
Method in brief: as §1

[2] = molecular target: T3, SALL4 ZFC4 G921D (HT-SELEX) (Mus musculus, UniProt Q8BX22 870-940, G921D)
T3 sequence: T1 sequence with G52D
Method in brief: as §1

Sequence | binding signal (SALL4 ZFC4 WT (HT-SELEX)) [fold-change vs cycle 0] | binding signal [1] [fold-change vs cycle 0] | binding signal [2] [fold-change vs cycle 0]
GGGTTA | 0.864 ± 0.0423 | 0.939 ± 0.0501 | 0.958 ± 0.0312
AAGCAT | 1.23 ± 0.027 | 1.26 ± 0.0143 | 1.273 ± 0.011
GGAACA | 0.762 ± 0.0355 | 0.882 ± 0.0371 | 0.956 ± 0.0475
ATCTTG | 1.3 ± 0.0534 | 1.44 ± 0.0813 | 1.38 ± 0.0795
CTACCA | 0.775 ± 0.0319 | 0.894 ± 0.00977 | 0.96 ± 0.00989
CTAGCC | 0.314 ± 0.031 | 0.395 ± 0.0257 | 0.508 ± 0.064
AGAAGA | 1.43 ± 0.0638 | 1.64 ± 0.118 | 1.47 ± 0.162
ACGTTA | 1.26 ± 0.034 | 1.37 ± 0.0435 | 1.29 ± 0.0362
CTTCTC | 0.952 ± 0.0502 | 1.11 ± 0.0917 | 1.07 ± 0.0618
TGACAA | 1.16 ± 0.0336 | 1.29 ± 0.0235 | 1.26 ± 0.0515
TATGGA | 1.65 ± 0.0906 | 1.46 ± 0.0813 | 1.37 ± 0.0965
CTTTTA | 1.77 ± 0.0546 | 1.86 ± 0.125 | 1.63 ± 0.122
AATATA | 4.74 ± 0.532 | 2.49 ± 0.212 | 2.16 ± 0.28
CGTGTC | 0.335 ± 0.0147 | 0.407 ± 0.0314 | 0.545 ± 0.0369
AAGTTA | 2.21 ± 0.185 | 2.17 ± 0.193 | 1.9 ± 0.254
TACCGA | 0.689 ± 0.0125 | 0.749 ± 0.0345 | 0.837 ± 0.0299
CGGAGA | 0.359 ± 0.025 | 0.45 ± 0.0336 | 0.543 ± 0.0379
GAAATC | 1.25 ± 0.0302 | 1.28 ± 0.0173 | 1.27 ± 0.0773
ACCACC | 0.457 ± 0.039 | 0.514 ± 0.0309 | 0.616 ± 0.0424
CTCGTA | 0.764 ± 0.033 | 0.867 ± 0.0258 | 0.901 ± 0.00732
CGTCAC | 0.375 ± 0.0256 | 0.436 ± 0.013 | 0.545 ± 0.0521
AGGAAC | 0.86 ± 0.0507 | 1.02 ± 0.0591 | 1.04 ± 0.0533
TGTAAA | 1.93 ± 0.102 | 1.92 ± 0.0908 | 1.7 ± 0.134
CAAAGC | 0.565 ± 0.00649 | 0.654 ± 0.0334 | 0.761 ± 0.0246
TCTCAA | 1.28 ± 0.029 | 1.413 ± 0.011 | 1.34 ± 0.061
GTACCA | 0.755 ± 0.0123 | 0.835 ± 0.0283 | 0.893 ± 0.0178
AGTATA | 2.16 ± 0.0916 | 2.13 ± 0.148 | 1.85 ± 0.204
AGCTCC | 0.365 ± 0.00759 | 0.455 ± 0.0186 | 0.588 ± 0.0519
ATCACA | 1.39 ± 0.0936 | 1.48 ± 0.0843 | 1.43 ± 0.11
TGTGAA | 1.23 ± 0.0362 | 1.38 ± 0.0419 | 1.29 ± 0.0621
